Screen size: about 5,500 compounds; about 2,000 (36%) were called active. Another 18% or so got no clear call; they are omitted. The list shows a part of the results. Unmarked numbers belong to inactive results. No stated cut-off is given here; in the data, active means normalized growth mostly below about 0.91 (no sharp cut-off); inconclusive means no clear call, values can overlap the other calls; inactive means mostly above about 0.92.
Experiment: chemical genetic growth profiling, strain panel (AID 1159580);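 further: tested at 20 µM; growth read once vehicle control cultures reached saturation at 30 °C; 1 = growth at the plate median or of vehicle wells; lower values mean less growth of the strain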
Conditions: S. cerevisiae deletion strains, growth OD

C=CCN1CCc2cccc3c2[C@H]1Cc1ccc(O)c(O)c1-3
normalized growth (locus YAL040C, strain CLN3, active compounds read low): 0.942 | normalized growth (locus YCL061C, strain MRC1 (second series), active compounds read low): 0.481 (active) | normalized growth (locus YDR363W, strain ESC2, active compounds read low): 0.516 (active) | normalized growth (locus YER002W, strain NOP16, active compounds read low): 0.976 | normalized growth (locus YGR078C, strain PAC10, active compounds read low): 0.979 | normalized growth (locus YJR075W, strain HOC1, active compounds read low): 0.199 (active) | normalized growth (locus YNL128W, strain TEP1, active compounds read low): 0.888 (active) | normalized growth (locus YNL175C, strain NOP13, active compounds read low): 0.966 | normalized growth (locus YNL197C, strain WHI3, active compounds read low): 0.961 | normalized growth (locus YNL224C, strain SQS1, active compounds read low): 0.985 | normalized growth (locus YNL322C, strain KRE1, active compounds read low): 0.152 (active) | normalized growth (locus YOR083W, strain WHI5 (second series), active compounds read low): 0.712 (active)

Source: PubChem BioAssay AID1159580 (chemical genetic matrix, 2015)
